# Reference: article PMC3919609, “Deep sequencing of large library selections allows computational discovery of diverse sets of zinc fingers that bind common targets”
# What was measured:
# Experiment in all cases: Zn; 100 nM beta-estradiol; yeast GFP reporter, 12 h induction, 3 biological replicates
# [1] = molecular target: RA three-finger array, finger 2 DSSNLRS (synthetic construct (mouse Zif268 …, UniProt P08046 333-418, E352N;T354R;R355A;R377D;D379S;H380N;T382R;T383S;D407A;E408N;R409L;K410V)); conditions: tags: estrogen receptor LBD - VP16 fusion (left out); vector residues GT and GS kept at the ends; dsDNA, one strand shown
# [2] = molecular target: RA three-finger array, finger 2 ASSNLRA (synthetic construct (mouse Zif268 …, UniProt P08046 333-418, E352N;T354R;R355A;R377A;D379S;H380N;T382R;T383A;D407A;E408N;R409L;K410V)); conditions: tags: estrogen receptor LBD - VP16 fusion (left out); vector residues GT and GS kept at the ends; dsDNA, one strand shown
# [3] = molecular target: RA three-finger array, finger 2 HSSNLTH (synthetic construct (mouse Zif268 …, UniProt P08046 333-418, E352N;T354R;R355A;R377H;D379S;H380N;T383H;D407A;E408N;R409L;K410V)); conditions: tags: estrogen receptor LBD - VP16 fusion (left out); vector residues GT and GS kept at the ends; dsDNA, one strand shown
# [4] = molecular target: RA three-finger array, finger 2 QSGNLKS (synthetic construct (mouse Zif268 …, UniProt P08046 333-418, E352N;T354R;R355A;R377Q;D379G;H380N;T382K;T383S;D407A;E408N;R409L;K410V)); conditions: tags: estrogen receptor LBD - VP16 fusion (left out); vector residues GT and GS kept at the ends; dsDNA, one strand shown
# [5] = molecular target: RA three-finger array, finger 2 TSYNLTR (synthetic construct (mouse Zif268 …, UniProt P08046 333-418, E352N;T354R;R355A;R377T;D379Y;H380N;T383R;D407A;E408N;R409L;K410V)); conditions: tags: estrogen receptor LBD - VP16 fusion (left out); vector residues GT and GS kept at the ends; dsDNA, one strand shown
# [6] = molecular target: RA three-finger array, finger 2 RADNLTE (synthetic construct (mouse Zif268 …, UniProt P08046 333-418, E352N;T354R;R355A;S378A;H380N;T383E;D407A;E408N;R409L;K410V)); conditions: tags: estrogen receptor LBD - VP16 fusion (left out); vector residues GT and GS kept at the ends; dsDNA, one strand shown
# [7] = molecular target: RA three-finger array, finger 2 TSWNLRS (synthetic construct (mouse Zif268 …, UniProt P08046 333-418, E352N;T354R;R355A;R377T;D379W;H380N;T382R;T383S;D407A;E408N;R409L;K410V)); conditions: tags: estrogen receptor LBD - VP16 fusion (left out); vector residues GT and GS kept at the ends; dsDNA, one strand shown
# [8] = molecular target: RA three-finger array, finger 2 RSGNLRS (synthetic construct (mouse Zif268 …, UniProt P08046 333-418, E352N;T354R;R355A;D379G;H380N;T382R;T383S;D407A;E408N;R409L;K410V)); conditions: tags: estrogen receptor LBD - VP16 fusion (left out); vector residues GT and GS kept at the ends; dsDNA, one strand shown
# [9] = molecular target: Zif268 (Egr1) fingers 1-3 (Mus musculus, UniProt P08046 333-418); conditions: dsDNA, one strand shown
# [10] = molecular target: RA three-finger array, finger 2 QSGNLTE (synthetic construct (mouse Zif268 …, UniProt P08046 333-418, E352N;T354R;R355A;R377Q;D379G;H380N;T383E;D407A;E408N;R409L;K410V)); conditions: tags: estrogen receptor LBD - VP16 fusion (left out); vector residues GT and GS kept at the ends; dsDNA, one strand shown
# [11] = molecular target: RA three-finger array, finger 2 RSDNLTR (synthetic construct (mouse Zif268 …, UniProt P08046 333-418, E352N;T354R;R355A;H380N;T383R;D407A;E408N;R409L;K410V)); conditions: tags: estrogen receptor LBD - VP16 fusion (left out); vector residues GT and GS kept at the ends; dsDNA, one strand shown
sequence,measurement,setting,value
GAGCACAAG,binding signal,[1],0.498 ± 0.055 mean GFP / mean GFP of Zif268 on its consensus site
same,binding signal,[2],0.225 ± 0.031 mean GFP / mean GFP of Zif268 on its consensus site
same,binding signal,[3],0.472 ± 0.086 mean GFP / mean GFP of Zif268 on its consensus site
same,binding signal,[4],0.219 ± 0.008 mean GFP / mean GFP of Zif268 on its consensus site
GAGCAGAAG,binding signal,[5],0.098 mean GFP / mean GFP of Zif268 on its consensus site
same,binding signal,[6],0.267 ± 0.016 mean GFP / mean GFP of Zif268 on its consensus site
same,binding signal,[7],1.13 ± 0.189 mean GFP / mean GFP of Zif268 on its consensus site
same,binding signal,[2],0.103 ± 0.004 mean GFP / mean GFP of Zif268 on its consensus site
same,binding signal,[8],0.997 ± 0.075 mean GFP / mean GFP of Zif268 on its consensus site
same,binding signal,[4],0.174 ± 0.003 mean GFP / mean GFP of Zif268 on its consensus site
GCGTGGGGG,binding signal,[9],0.059 mean GFP / mean GFP of Zif268 on its consensus site
GCGTGGGTG,binding signal,[9],0.878 mean GFP / mean GFP of Zif268 on its consensus site
GAGAAGAAG,binding signal,[7],0.437 ± 0.032 mean GFP / mean GFP of Zif268 on its consensus site
same,binding signal,[8],0.587 ± 0.052 mean GFP / mean GFP of Zif268 on its consensus site
GCGTGGGCG,binding signal,[9],1 mean GFP / mean GFP of Zif268 on its consensus site
GCGTGGGCC,binding signal,[9],0.147 mean GFP / mean GFP of Zif268 on its consensus site
GAGCATAAG,binding signal,[7],0.344 ± 0.012 mean GFP / mean GFP of Zif268 on its consensus site
same,binding signal,[2],0.875 ± 0.05 mean GFP / mean GFP of Zif268 on its consensus site
same,binding signal,[8],0.264 ± 0.005 mean GFP / mean GFP of Zif268 on its consensus site
same,binding signal,[4],0.226 ± 0.01 mean GFP / mean GFP of Zif268 on its consensus site
GAGCAAAAG,binding signal,[10],0.251 ± 0.044 mean GFP / mean GFP of Zif268 on its consensus site
same,binding signal,[8],0.138 ± 0.011 mean GFP / mean GFP of Zif268 on its consensus site
same,binding signal,[4],0.463 ± 0.041 mean GFP / mean GFP of Zif268 on its consensus site
GCGTGGGAG,binding signal,[9],0.755 mean GFP / mean GFP of Zif268 on its consensus site
GAGGAGAAG,binding signal,[5],0.873 ± 0.063 mean GFP / mean GFP of Zif268 on its consensus site
same,binding signal,[7],0.103 ± 0.007 mean GFP / mean GFP of Zif268 on its consensus site
same,binding signal,[11],0.986 ± 0.121 mean GFP / mean GFP of Zif268 on its consensus site
same,binding signal,[8],0.149 ± 0.009 mean GFP / mean GFP of Zif268 on its consensus site
